From article PMC8384837, “Expanding the binding specificity for RNA recognition by a PUF domain” come the findings set out here.

What all share (experiment): yeast three-hybrid, YBZ-1, SC-Leu-His + 0.5 mM 3-AT, 4 days
Holding throughout (conditions): tags: N-Gal4 AD-HA kept; label: inside an RPR1-promoter hybrid RNA with tandem MS2 sites; ssRNA

One experiment deals with PUM1 PUF domain R3-RTC (Homo sapiens, UniProt Q14671 828-1176, C935R;R936T;Q939C). Summed up:
(§1)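 The interaction score is the log change in variant frequency from input to selection. Scores were computed in log2 with a pseudocount of 1 for absent variants, using Illumina sequencing of PCR-amplified repeat regions. The input came from four days on SC-Leu and the selection from four days on SC-Leu-His + 0.5 mM 3-AT. The cells were strain YBZ-1 (LexA–MS2 coat fusion, HIS3 reporter) co-expressing Pumilio-1 PUF domain libraries and matching RNA elements from a centromeric plasmid.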

The next experiment deals with T1, PUM1 PUF domain R6-AWG (Homo sapiens, UniProt Q14671 828-1176, N1043A;Y1044W;Q1047G).
T1 sequence: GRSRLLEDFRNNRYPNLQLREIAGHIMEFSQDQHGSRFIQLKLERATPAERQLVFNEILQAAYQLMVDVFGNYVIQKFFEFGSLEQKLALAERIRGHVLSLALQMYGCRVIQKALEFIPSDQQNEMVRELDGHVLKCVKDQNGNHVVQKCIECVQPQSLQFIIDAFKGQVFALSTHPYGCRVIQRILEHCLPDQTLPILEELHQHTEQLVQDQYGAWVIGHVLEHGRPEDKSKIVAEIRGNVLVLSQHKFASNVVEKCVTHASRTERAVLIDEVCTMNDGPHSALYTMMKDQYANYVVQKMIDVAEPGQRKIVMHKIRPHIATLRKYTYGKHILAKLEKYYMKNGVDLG
Summed up: as §1

For the next experiment, the target named is PUM1 PUF domain R8-RYD (Homo sapiens, UniProt Q14671 828-1176, N1122R;Q1126D). Summed up: as §1
The target in another experiment is PUM1 PUF domain R8-LHR (Homo sapiens, UniProt Q14671 828-1176, N1122L;Y1123H;Q1126R). Summed up: as §1
The target in the next experiment is PUM1 PUF domain R8-DYC (Homo sapiens, UniProt Q14671 828-1176, N1122D;Q1126C). A digest of the protocol:
as §1

In the next experiment the target is PUM1 PUF domain R5-CHM (Homo sapiens, UniProt Q14671 828-1176, R1008H;Q1011M). A digest of the protocol: as §1
For another experiment, the target named is PUM1 PUF domain R2-QWL (Homo sapiens, UniProt Q14671 828-1176, N899Q;Y900W;Q903L). Summed up: as §1
A further experiment concerns the target PUM1 PUF domain R2-RKV (Homo sapiens, UniProt Q14671 828-1176, N899R;Y900K;Q903V). Summed up: as §1

In the case of “GGCUAGAACUAGUGGAUCCCCCGGCGCCCGGCGGCUCGAGCCCGGGUAAGUGUAAUUAGUCUGCAUGCCGCCGGGCGCCAUGCCUGCAGGUCGACUCUAGAAAACAUG”, the binding signal with PUM1 PUF domain R3-RTC was 3.59 log2 enrichment (interaction score).

With “GGCUAGAACUAGUGGAUCCCCCGGCGCCCGGCGGCUCGAGCCCGGGUAAGUGAAAAUAGUCUGCAUGCCGCCGGGCGCCAUGCCUGCAGGUCGACUCUAGAAAACAUG”, in the experiment with PUM1 PUF domain R6-AWG, the binding signal was 2.57 log2 enrichment (interaction score).

As to “GGCUAGAACUAGUGGAUCCCCCGGCGCCCGGCGGCUCGAGCCCGGGUAAGCGUAAAUAGUCUGCAUGCCGCCGGGCGCCAUGCCUGCAGGUCGACUCUAGAAAACAUG”, the values for the binding signal with PUM1 PUF domain R8-RYD, with PUM1 PUF domain R8-LHR and with PUM1 PUF domain R8-DYC were 4.23 log2 enrichment (interaction score), 4.05 log2 enrichment (interaction score) and 4.43 log2 enrichment (interaction score), respectively.

As for “GGCUAGAACUAGUGGAUCCCCCGGCGCCCGGCGGCUCGAGCCCGGGUAAGUGUAAAUAGUCUGCAUGCCGCCGGGCGCCAUGCCUGCAGGUCGACUCUAGAAAACAUG”, the binding signal with PUM1 PUF domain R8-LHR was 2.47 log2 enrichment (interaction score); in the experiment with PUM1 PUF domain R5-CHM, 2.96 log2 enrichment (interaction score).

“GGCUAGAACUAGUGGAUCCCCCGGCGCCCGGCGGCUCGAGCCCGGGUAAGUGUAAAAAGUCUGCAUGCCGCCGGGCGCCAUGCCUGCAGGUCGACUCUAGAAAACAUG”: the binding signal with PUM1 PUF domain R2-QWL is 5.92 log2 enrichment (interaction score); with PUM1 PUF domain R2-RKV, 3.51 log2 enrichment (interaction score).

For the sequence “GGCUAGAACUAGUGGAUCCCCCGGCGCCCGGCGGCUCGAGCCCGGGUAAGUGUAAAGAGUCUGCAUGCCGCCGGGCGCCAUGCCUGCAGGUCGACUCUAGAAAACAUG”, the binding signal with PUM1 PUF domain R2-RKV was 4.57 log2 enrichment (interaction score).
